Measured values from the supplement of paper PMC11219838.

What was measured:
Details in all cases: 60 µM; 5 days; temperature: 20 °C
Meloidogyne hapla J2 = test: proportion of mobile M. hapla J2 relative to DMSO control (fraction of DMSO control); higher = more viable, less nematicidal, active = 0.7 or less
Summary of the method: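 Sealed 96-well plates, each well holding around 25 M. hapla J2 in distilled water with compound pinned to 60 µM final (0.6% v/v DMSO), were shaken at 200 rpm for 5 days at 20 °C. Then 2 µL of 1 M NaOH was added to each well. Microscope-scored mobility was normalised to the mean of DMSO-only wells from the same plate. Eight such wells were on each plate, and the two biological replicates were averaged.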

[1] = tested on: Caenorhabditis elegans dauer (daf-2(e1370)); test: proportion of mobile C. elegans dauer larvae relative to DMSO control (fraction of DMSO control); higher = more viable, less nematicidal, active = 0.63 or less; extreme values may be limits of the assay
Summary of the method: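 Compound was added by pinning to 60 µM final, giving 0.6% v/v DMSO, in 96-well plates containing about 20 C. elegans dauers per well in liquid NGM. These dauers came from synchronized larvae held on MYOB plates with E. coli OP50 for 48 h at 25 °C. Plates were sealed and shaken at 200 rpm at 20 °C for 5 days. Under a dissection microscope, the proportion of mobile worms was scored relative to DMSO wells, and two biological replicates were averaged.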

Ditylenchus dipsaci = test: proportion of mobile D. dipsaci (mixed stage) relative to DMSO control (fraction of DMSO control); higher = more viable, less nematicidal, active = 0.86 or less; extreme values may be limits of the assay
Summary of the method: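 Mobility, expressed relative to DMSO controls, is the mean of two biological replicates. The test organisms were D. dipsaci grown on pea plants in Gamborg B-5 agar and extracted into water by filter funnel, with about 20 added per well of a 96-well plate in distilled water. Compound was pinned to 60 µM final (0.6% v/v DMSO), plates were sealed and shaken at 200 rpm for 5 days at 20 °C, and mobile worms were scored under a microscope once 2 µL 1 M NaOH had been added.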

| SMILES | proportion of mobile M. hapla J2 (Meloidogyne hapla J2) | proportion of mobile C. elegans dauer larvae [1] | proportion of mobile D. dipsaci (Ditylenchus dipsaci) |
| --- | --- | --- | --- |
| CSc1ccccc1-c1nc(-c2cccnc2)no1 | 1.07 (inactive) | 0.684 (inactive) | 1 (inactive) |
| COc1ccccc1NC(=O)CSc1nnc(-c2ccc(Cl)cc2)o1 | 0.902 (inactive) |  | 1 (inactive) |
| Cc1cc(OCc2nc(-c3ccccc3)no2)ccc1Br | 0.932 (inactive) |  | 1 (inactive) |
| Cc1cccc(-c2noc(-c3ccc(C)cc3Cl)n2)c1 | 0.964 (inactive) |  | 1 (inactive) |
| COc1ccc(NC(=O)CSc2nnc(-c3ccccc3)o2)cc1 | 0.907 (inactive) |  | 1 (inactive) |
| COc1ccc(Cl)cc1-c1noc(-c2ccccc2)n1 | 1.02 (inactive) | 1 (inactive) | 1 (inactive) |
| CCOC(=O)c1sc(NC(=O)CSc2nnc(-c3ccc(Cl)cc3)o2)c(C#N)c1C | 0.929 (inactive) |  | 1 (inactive) |
| Brc1cccc(-c2nc(-c3ccccc3)no2)c1 | 1.02 (inactive) |  | 1 (inactive) |
| Clc1ccc(CSc2nnc(-c3ccccn3)o2)cc1 | 0.835 (inactive) |  | 1 (inactive) |
| COc1ccccc1-c1nnc(SCc2ccccc2C)o1 | 0.929 (inactive) |  | 1 (inactive) |
| O=C(CSc1nnc(-c2cccnc2)o1)c1ccc(Br)cc1 | 1.04 (inactive) |  | 1 (inactive) |
| Cc1ccc(-c2noc(-c3cccc(C)c3)n2)cc1 | 0.947 (inactive) |  | 1 (inactive) |
| COc1ccc(-c2nnc(SCC(=O)Nc3ccc(C)cc3Br)o2)cc1 | 1.01 (inactive) |  | 1 (inactive) |
| Cc1cccc(OCc2nc(-c3ccccc3)no2)c1 | 1.04 (inactive) |  | 1 (inactive) |
| Fc1ccc(OCc2nc(-c3ccccc3)no2)cc1 | 1.02 (inactive) |  | 1 (inactive) |
| CCc1ccc(NC(=O)CSc2nnc(-c3ccc(Cl)cc3Cl)o2)cc1 | 0.785 (inactive) |  | 1 (inactive) |
| COc1ccccc1-c1noc(-c2ccccc2)n1 | 1.04 (inactive) |  | 1 (inactive) |
| O=C(CSc1nnc(-c2ccc(Br)cc2)o1)OCc1ccccc1 | 1.02 (inactive) |  | 1 (inactive) |
| CC(Oc1ccccc1)c1nc(-c2cccnc2)no1 (stereo unspecified) | 1.06 (inactive) | 1 (inactive) | 1 (inactive) |
| Cc1cc(OCc2nc(-c3cccnc3)no2)cc(C)c1Br | 1.05 (inactive) |  | 1 (inactive) |
| Cc1ccc(OCc2nc(-c3cccnc3)no2)c(Br)c1 | 0.992 (inactive) |  | 1 (inactive) |
| Cc1ccc(-c2noc(-c3ccc(C)cc3Cl)n2)cc1 | 0.893 (inactive) |  | 1 (inactive) |

| SMILES | proportion of mobile M. hapla J2 (Meloidogyne hapla J2) | proportion of mobile C. elegans dauer larvae [1] | proportion of mobile D. dipsaci (Ditylenchus dipsaci) |
| --- | --- | --- | --- |
| CNC(=O)c1ccccc1-c1nc(-c2ccc(F)cc2)no1 | 0.987 (inactive) |  | 1 (inactive) |
| Cc1ccc(C(=O)CSc2nnc(-c3ccccc3)o2)cc1 | 0.968 (inactive) |  | 1 (inactive) |
| Fc1ccc(OCc2nc(-c3ccc(Br)cc3)no2)cc1 | 0.95 (inactive) |  | 1 (inactive) |
| CC(=O)Nc1ccc(NC(=O)c2ccccc2-c2nc(-c3ccccc3Cl)no2)cc1 | 0.866 (inactive) |  | 1 (inactive) |
| Cc1cc(OCc2nc(-c3ccccn3)no2)ccc1Cl | 0.834 (inactive) |  | 1 (inactive) |
| O=C(CSc1nnc(-c2ccccc2)o1)Nc1ccccc1C(F)(F)F | 0.918 (inactive) |  | 1 (inactive) |
| CCC(=O)Nc1ccccc1-c1nc(-c2cccnc2)no1 | 1.02 (inactive) |  | 1 (inactive) |
| O=C(CSc1nnc(-c2ccc(Br)cc2)o1)N1CCCCCC1 | 0.844 (inactive) |  | 1 (inactive) |
| COc1ccccc1-c1nnc(SCC(=O)Nc2ccccc2Cl)o1 |  | 1 (inactive) | 1 (inactive) |
| Cc1ccc(C)c(-c2nc(-c3ccncc3)no2)c1 | 1.09 (inactive) |  | 1 (inactive) |
| Clc1ccc(-c2noc(-c3ccc4c(c3)OCCO4)n2)cc1 | 1.02 (inactive) |  | 1 (inactive) |
| Cc1ccc(OCc2nc(-c3cccnc3)no2)cc1C | 1.02 (inactive) |  | 1 (inactive) |
| COc1ccc(-c2nnc(SCC(=O)Nc3ccc(Cl)c(Br)c3)o2)cc1 | 0.933 (inactive) |  | 1 (inactive) |
| O=C(Nc1ccc(-c2noc(-c3ccccn3)n2)cc1)c1cccc(Cl)c1 | 0.87 (inactive) |  | 1 (inactive) |
| COc1cccc(-c2noc(COc3ccc(C)cc3C)n2)c1 | 0.941 (inactive) |  | 1 (inactive) |
| COc1ccc(-c2nnc(SCC(=O)Nc3ccc(C(C)C)cc3)o2)cc1 |  | 1 (inactive) | 1 (inactive) |
| COc1cccc(-c2nc(-c3ccc(Cl)cc3)no2)c1 | 1.04 (inactive) |  | 1 (inactive) |
| Fc1ccccc1OCc1nc(-c2ccc(Cl)cc2)no1 | 1 (inactive) |  | 1 (inactive) |
| O=C(CSc1nnc(-c2cc3ccccc3o2)o1)NC1CC1 | 0.928 (inactive) |  | 1 (inactive) |
| Clc1ccc(-c2noc(COc3ccccc3Cl)n2)cc1 | 0.891 (inactive) |  | 1 (inactive) |
| CC(C)(C)c1ccc(-c2nnc(SCC(=O)c3ccc(F)cc3)o2)cc1 | 0.825 (inactive) |  | 1 (inactive) |
| COc1ccc(-c2noc(-c3ccc(C)c(Cl)c3)n2)cc1 | 0.986 (inactive) |  | 1 (inactive) |
